Screening results deposited in PubChem BioAssay by Broad Institute.
aSyn 5UTR act: Activators working through SNCA 5'UTR binding (MLPCN). alpha-synuclein 5'UTR reporter, activators screen. activity score, % (tested at 7.5 µM), hits read low. actives 7.1% (n = 300,000). AID 1814; in the data active = activity score below about -60%
* marks the source's active call; other numbers are inactive results. The list is a sample of the results.

SMILES	aSyn 5UTR act
CCC(=O)Nc1cccc(-c2nnc(-c3ccccc3)o2)c1	-201*
CCCCC(=NCCc1c(C)[nH]c2ccc(OC)cc12)C1=C(O)CC(c2ccccc2)CC1=O (stereo not drawn)	119
CC(=O)Oc1ccc(Oc2ccc(-c3noc(C)n3)cc2)cc1	-77*
Cn1/c(=N\NC(=O)c2ccccc2Cl)sc2ccccc21	-89*
CCCCOc1ccc(C(=O)Nc2ccncc2)cc1	-123*
Cc1ncoc1C(=O)Nc1cccc(Cl)c1	-92*
COc1ccc(-c2csc(Nc3cc(C)ccn3)n2)cc1C	-155*
Cc1ccc(C)c(OCc2cc(C(=O)N3CCN(C(=O)c4ccco4)CC3)no2)c1	-113*
COC(=O)COc1ccc(Cl)cc1C1Nc2ccccc2C(=O)N1c1ccc(OC)cc1 (stereo not drawn)	-88*
COc1ccc2c(CC(=O)N3CCc4ccccc43)coc2c1	-105*
COc1ccc(/C=C/c2ccncc2)cc1	-96*
COc1ccc(Nc2ccc(OC)cc2)cc1	-105*
Cc1ccc(C(=O)N/N=C2\CCCc3ccccc32)c(C)c1	-161*
Cc1ccccc1NC(=O)CSc1nnc(-c2ccccn2)o1	-77*
O=C(COc1ccc2ccccc2c1)NC1CC1	-128*
CC1=C(C(=O)Nc2ccccn2)C(c2ccc(Br)cc2)NC(=S)N1 (stereo not drawn)	-106*
Cc1cc(NC(=O)c2ccccc2[N+](=O)[O-])ccc1Br	-130*
O=C(CNC(=O)c1ccccc1F)c1ccccc1	-93*
O=C(COc1ccc(Br)cc1)N1CCc2ccccc21	-100*
CSc1ccccc1OCc1cc(C(=O)NCc2cccc(C)n2)no1	-112*
O=C(NCCc1cccs1)C1CC(c2ccccc2[N+](=O)[O-])=NO1 (stereo not drawn)	-93*
FC(F)Sc1ccc(NC(=S)NCc2ccccc2)cc1	-70*
COc1ccc(CCNC(=O)Nc2ccccc2[N+](=O)[O-])cc1	-130*
COC(=O)C(Cc1ccc(OC(=O)c2ccc(C(F)(F)F)cc2)cc1)N1Cc2ccccc2C1=O (stereo not drawn)	-137*
CCCC(=O)NC(c1ccc(Cl)cc1Cl)c1ccc2cccnc2c1O (stereo not drawn)	64
SMILES	aSyn 5UTR act
O=C(Cn1cc(C(F)(F)F)cc(Cl)c1=O)NCc1ccccc1	-113*
Nc1nc(-c2ccccc2)cs1	-97*
O=C1CC(/C=C/c2ccc([N+](=O)[O-])cc2)=Nc2ccccc2N1	-112*
O=C(CCl)Nc1cc(SCC(O)CO)cc([N+](=O)[O-])c1 (stereo not drawn)	110
Cn1cccc1C(=O)C(=O)Nc1cc(Cl)cc(Cl)c1	-155*
Cc1cccc(NC(=O)c2cc(=O)c3ccccc3o2)n1	-132*
CCCCC(=O)NC(c1ccccc1Cl)c1ccc2cccnc2c1O (stereo not drawn)	83
CCCC(=O)Nc1nc2ccc(C(=O)OCC)cc2s1	-136*
Nc1c(-c2cccc(Cl)c2)cnn1-c1ccccc1	-122*
Cc1ccc(Nc2nc(-c3ccccc3)c(CC(=O)O)s2)cc1	-155*
COc1cccc(/C=N/Nc2ncnc(Cl)c2N)c1O	89
COC(=O)c1sc(NC(=O)c2oc3ccccc3c2C)nc1C	-142*
COc1ccc(NC(=O)c2cc(Br)c(Br)s2)cn1	-69*
Cc1cc(CN(C)C(=O)c2ccc3nc(Cc4ccccc4F)oc3c2)on1	-62*
O=C(Nc1ccc2c(c1)OCCO2)NC12CC3CC(CC(C3)C1)C2	-195*
N/C(=N\N=C\c1cccc([N+](=O)[O-])c1)c1nonc1N	-150*
COc1ccc(/C(C)=N/Nc2ncc(Cl)cc2Cl)c(O)c1	-92*
COc1ccc(-c2nc(CS(=O)CC(=O)NCCC3=CCCCC3)c(C)o2)cc1 (stereo not drawn)	-86*
Cc1cc(C(=O)NC2CCC(C)CC2)c(C)o1 (stereo not drawn)	-110*
O=C(O)COc1cccc2ccccc12	-65*
N/C(=N\OC(=O)c1ccc(Cl)cc1[N+](=O)[O-])c1ccccn1	-165*
COc1cc(C(F)(F)F)ccc1C(=O)NCCc1ccco1	-163*
O=C(Cc1ccccc1)Nc1cc2c(cc1Cl)OCCCO2	-147*
ON=C1c2cc(OCCN3CCCCC3)ccc2-c2ccc(OCCN3CCCCC3)cc21	-189*
O=C(COC(=O)c1ccccn1)Nc1nc(-c2ccccc2)cs1	-80*
SMILES	aSyn 5UTR act
CCOC(=O)Cn1ncc(-c2ccccc2)c1N	-129*
Cc1ccsc1/C=N/Nc1nc(=O)[nH]nc1C	-85*
Nc1ccc(-c2nc3cc([N+](=O)[O-])ccc3o2)cc1	-146*
Cc1ccc(C)c(OCc2cc(C(=O)N3C[C@@H](C)O[C@@H](C)C3)no2)c1	-131*
O=C(Nc1ccc2nc[nH]c2c1)c1ccco1	-74*
CCOC(=O)C(CC)(CC)C(=O)/C=C/c1cccc(Br)c1	-74*
CC(=O)Nc1cc(C)nn1-c1nc2ccccc2s1	-178*
CC(=O)c1ccc(N/C=C\C(=O)c2ccc(C)cc2)cc1	-211*
CCc1ccc(C(=O)N/N=C/c2ccc(Cl)cc2Cl)nc1	-75*
CC(=O)Nc1ccc(-c2cc(N)n(-c3ccccc3)n2)cc1	-162*
O=C(/C=C/c1ccc(N2CCCCC2)c([N+](=O)[O-])c1)c1ccc(O)cc1	-464*
CN(C)c1ccc(NC(=O)c2ccc3nc[nH]c3c2)cc1	-126*
Cc1ccc(CONC(=O)c2ccccc2)cc1	-101*
COc1ccc(-c2nc3ncccn3c2Br)cc1	-148*
ClC1(Cl)CC1CSc1nnc(-c2ccncc2)o1 (stereo not drawn)	-66*
CCN(CC)c1nc(Nc2ccc(Cl)cc2)nc(OCC#N)n1	70
Cc1cccc(Cc2nnc(CCC(=O)N(C)CCc3ccccc3)o2)c1	-137*
O=C(O)c1ccc(NC(=S)NC(=O)c2ccc(-c3ccccc3)cc2)cc1	-97*
CCCC1CCC(c2ccc(OCC)cc2)=CC1=O (stereo not drawn)	-216*
O=C(CC1NCCNC1=O)Nc1ccc(Cl)c(Cl)c1 (stereo not drawn)	-92*
CCN(CC)c1ccc(/C=C2/SC(=O)N(C(C)C)C2=O)o1	-175*
O=C(OCc1ccccc1F)c1ccc2c(c1)-c1ccccc1C2=O	-121*
COc1cc(-c2onc3ccc(Br)cc23)cc(OC)c1OC	66
O=C(/C=C/Nc1cccc(O)c1)c1ccccc1	-180*
Cn1c(CNc2ccc(Cl)cc2)nc2ccccc21	-176*
SMILES	aSyn 5UTR act
O=[N+]([O-])c1cccc(-c2cnc3ccccc3n2)c1	-93*
O=C(CSc1nnc(-c2ccco2)n1Cc1ccccc1)c1ccccc1	-104*
O=C(N/N=C/c1ccc(O)c2ncccc12)c1cccc(Br)c1	67
Cc1cc(C)cc(NC(=O)/C=C/c2ccc([N+](=O)[O-])s2)c1	-244*
COC(=O)c1sccc1-c1ccc(C(=O)Nc2cccc(Cl)c2)o1	-125*
Cc1c(C(=O)Nc2cccnc2Cl)oc2ccccc12	-181*
Cc1cc(N2CCOCC2)nc2ccc(NC(=O)CCC(=O)N3CCN(c4ccccc4)CC3)cc12	-87*
N=c1oc2cc(O)ccc2cc1C(=O)Nc1nc2ccccc2s1	-188*
O=C(c1cc(COc2ccc(F)cc2F)on1)N1C[C@H]2CC[C@H]1C2	-99*
N#C/C(=C\c1ccc(N2CCCC2)c([N+](=O)[O-])c1)c1nc2ccccc2[nH]1	-80*
CC(C)CC(=O)N/C(N)=N/c1nc2ccccc2o1	-160*
S=c1nc(NCCc2ccccc2Cl)c2ccccc2[nH]1	-114*
COc1cccc(-c2cc(=O)c3cc(NC(=O)c4ccccc4)ccc3[nH]2)c1	82
CSc1ccc(C2C(C(=O)c3ccco3)=C(O)C(=O)N2c2nnc(SC)s2)cc1 (stereo not drawn)	-62*
O=C(NC(=S)Nc1ccc2c(c1)OCCO2)c1ccc(F)cc1Cl	-136*
Cc1nonc1C1CCCN1C(=O)c1cc(COc2ccc(F)cc2F)on1 (stereo not drawn)	-126*
COc1cc2ccccc2cc1C(=O)Nc1cc(C)ccn1	-94*
